Assay results: PubChem BioAssay AID540333 (Southern Research Specialized Biocontainment Screening …, 2011)
Hit rate of the full screen: of about 10,000 compounds, about 320 (3.2%) were called active. Rule as the data show it: active = CPE inhibition mostly above about 9.1% (no sharp cut-off); inactive = mostly below about 7.2%. Only a selection was taken, and actives are over-represented in it overall.

Assay: antivirals protecting cells from dengue CPE – CPE readout, HTS (AID 540333)
Settings: Dengue virus CPE inhibition in host cells, at 20 µM; active compounds read high

Row | SMILES | CPE inhibition
1 | COc1ccccc1-c1coc2cc(OCC(=O)OCc3ccccc3)ccc2c1=O | inactive
2 | CCOc1ccc(C(=O)Nc2cccc(-c3nc4ccccc4[nH]3)c2C)cc1[N+](=O)[O-] | 1.88% (inactive)
3 | CCOc1ccc(/C=C/C(=O)NCc2ccccc2)cc1 | inactive
4 | CCN(CC)c1ccc(/C=N/NC(=O)c2ccco2)cc1 | 1.16% (inactive)
5 | CCCN1C(=O)/C(=N\OCC(=O)NC23CC4CC(CC(C4)C2)C3)c2ccccc21 | 22.5% (active)
6 | O=C(Nc1ccc(N2C(=O)c3cccc4cccc(c34)C2=O)cc1)c1ccc(N2CCCCC2)c([N+](=O)[O-])c1 | 2.95% (inactive)
7 | CCOC(=O)[C@@H]1[C@H]2COc3cc(OC)ccc3[C@@H]2N2C(=O)N(c3ccccc3)C(=O)[C@]12C | 0.065% (inactive)
8 | Cc1ccc(NP(=O)(c2ccc(N(C)C)cc2NC(=O)c2cccs2)N2CCOCC2)cc1Cl (stereo not drawn) | 28.7% (active)
9 | Cc1cc2cc(CN(Cc3cccs3)C(=S)NCC3CCCO3)c(=O)[nH]c2cc1C (stereo not drawn) | 18.4% (active)
10 | CCOC(=O)c1c(CSc2ccc(C)cc2)oc2ccc(O)cc12 | 20.7% (active)
11 | Cc1cccn2c(=O)c(/C=C(\C#N)C(=O)NCc3ccco3)c(N3CCC(C(N)=O)CC3)nc12 | 0.26% (inactive)
12 | COc1ccc(CCN=C(N)NS(=O)(=O)c2ccc3ccccc3c2)cc1 | inactive
13 | O=C(OC(C(=O)Nc1ccc(Cl)c(C(F)(F)F)c1)c1ccccc1)C1=COCCO1 (stereo not drawn) | 16.4% (active)
14 | Cc1cccc(C)c1NC1=C(Cl)C(=O)OC1OC(C)C (stereo not drawn) | inactive
15 | CNC(=O)CSc1nnc(SCCC(=O)O)s1 | 0.415% (inactive)
16 | CC1(C)CC(NC(=O)C(Cl)(Cl)Cl)CC(C)(C)N1 | inactive
17 | CC1CC(C)CN(C(=O)C(NS(=O)(=O)c2ccc(Br)s2)c2ccccc2)C1 (stereo not drawn) | 24.6% (active)
18 | CC(Sc1nnc(NC2CCCCC2)s1)C(=O)Nc1ccc2c(c1)C(=O)c1ccccc1C2=O (stereo not drawn) | 11.9% (active)
19 | COC(=O)C1=NN(c2cccc(C)c2)C2C(=O)N(c3ccccc3OC)C(=O)C12 (stereo not drawn) | 0.91% (inactive)
20 | Cc1cc(C)cc(NC(=O)C(NCC2CCCO2)c2ccccc2)c1 (stereo not drawn) | inactive
21 | COc1ccc(NC(=O)COC(=O)CNS(=O)(=O)c2ccc(F)c(F)c2F)cc1OC | inactive
22 | COc1cccc(-c2c(-c3cc(OC)cc(OC)c3)n(C)c3ccc(Br)cc23)c1 | 1.34% (inactive)
23 | CN(C)S(=O)(=O)c1cccc(NC(=O)COC(=O)/C=C/c2ccco2)c1 | inactive
24 | CN(CC(=O)Nc1ccc(Cl)cc1)c1ccc(S(=O)(=O)N2CCCCC2)cc1[N+](=O)[O-] | 13% (active)

Row | SMILES | CPE inhibition
25 | CC(NS(=O)(=O)c1ccc2c(c1)OCCCO2)C(=O)O (stereo not drawn) | 0.55% (inactive)
26 | CN(c1ccccc1)S(=O)(=O)c1cccc(NC(=O)CSc2nncn2C)c1 | 0.35% (inactive)
27 | CCCN1C(=O)/C(=N\OCC(=O)Nc2ccc(C(C)C)cc2)c2ccccc21 | 8.8% (inactive)
28 | CN(C)c1ccc(NS(=O)(=O)c2ccc(Cl)cc2)cc1 | 0.45% (inactive)
29 | CC(C)c1ccc(S(=O)(=O)N2CCN(C(=S)NCc3ccco3)CC2)cc1 | 13.8% (active)
30 | Cc1ccc([N+](=O)[O-])cc1S(=O)(=O)NCCc1c(C)[nH]c2c(C)cccc12 | 0.035% (inactive)
31 | CCn1nc(C(=O)Nc2nc3ccccc3[nH]2)c2ccccc2c1=O | 0.06% (inactive)
32 | O=C(NC(=S)Nc1nc2c(s1)CCCC2)c1ccccc1 | 0.705% (inactive)
33 | CCSc1nc2ccccc2n1C(=O)c1ccc(S(=O)(=O)N2CCCCCC2)cc1 | 0.17% (inactive)
34 | O=C(O)c1ccc(NC(CSCc2ccccc2F)C(=O)O)c([N+](=O)[O-])c1 (stereo not drawn) | inactive
35 | Cc1ccc(NS(=O)(=O)c2ccc(OCC(=O)NCc3ccncc3)cc2)cc1 | 0.315% (inactive)
36 | CCOC(=O)c1ccc(-c2ccc(C3Nc4ccccc4C(=O)N3O)o2)cc1 (stereo not drawn) | 0.8% (inactive)
37 | COc1cccc(NC(=S)N2CCc3cc(OC)c(OC)cc3C2COc2ccc3c(C)cc(=O)oc3c2)c1 (stereo not drawn) | 0.46% (inactive)
38 | COc1cc(OC)c(C(=O)OC(C)C(=O)Nc2cccc(C(F)(F)F)c2)cc1OC (stereo not drawn) | inactive
39 | Cc1noc(C)c1CN(C(=S)NC(C)C)c1ccccc1 | inactive
40 | COc1ccc(CCN(C)c2ccc(S(=O)(=O)N3CCCC3)cc2[N+](=O)[O-])cc1OC | inactive
41 | COc1cc(/C=C/C(=O)N(Cc2ccccc2)c2ccccn2)cc(OC)c1OC | inactive
42 | CCCCN1CC(=O)N2[C@H](c3ccc(OC)cc3)[C@@H]3C(=O)N(CC)C(=O)[C@@H]3[C@]2(C)C1=O | inactive
43 | CCOP(=O)(OCC)C(NC(=O)Nc1ccc(Cl)cc1)c1ccccc1 (stereo not drawn) | 0.17% (inactive)
44 | Cc1ccc(SCC(=O)NCc2ccncc2)cc1 | inactive
45 | CN(CC(=O)Nc1ccc(S(=O)(=O)N2CCCC2)cc1)Cc1cccc(Cl)c1Cl | 9% (active)
46 | CCOC(=O)c1c(C)[nH]c(C(=O)N/N=C\c2ccccc2Cl)c1C | 3.76% (inactive)
47 | Cc1ccc(-c2cc(C(=O)N/N=C/c3ccco3)n[nH]2)s1 | inactive
48 | O=S(=O)(NCCC(c1ccc(F)cc1)c1ccco1)c1ccccc1 (stereo not drawn) | 14.2% (active)

Row | SMILES | CPE inhibition
49 | CC[C@@]12C(=O)N(c3cccc(Br)c3)C(=O)N1[C@H](c1cccc(C)c1)[C@@H]1C(=O)N(Cc3ccccc3)C(=O)[C@@H]12 | 12.7% (active)
50 | Cc1ccc(N/N=C(\C#N)C(N)=S)c(C)c1 | 4.94% (inactive)
51 | N=C(N)SCc1nc2ccccc2c(=O)n1-c1ccccc1 | inactive
52 | COc1ccc(NC(=O)CN2CCC(Cc3ccccc3)CC2)cc1S(=O)(=O)N1CCOCC1 | 0.605% (inactive)
53 | O=C(COC(=O)c1ccccc1Nc1ccccc1)Nc1ccccc1 | 1.4% (inactive)
54 | Cc1onc(-c2c(F)cccc2Cl)c1C(=O)NC(=S)NC1CCSC1=O (stereo not drawn) | 2.61% (inactive)
55 | CC(=O)N1N=C(c2ccc(Br)cc2)CC1c1cn(C)c2ccccc12 (stereo not drawn) | 16% (active)
56 | O=C1c2ccccc2S(=O)(=O)c2cc(C(=O)N3CCN(c4ncccn4)CC3)ccc21 | 0.735% (inactive)
57 | O=C(CSc1nnc(-c2n[nH]c3ccccc23)n1-c1ccccc1)Nc1ccccc1Cl | 19% (active)
58 | CCOc1cc(C2Nc3ccccc3C(=O)N2c2ccccc2)c(Br)cc1OCC(=O)O (stereo not drawn) | inactive
59 | CCOC(=O)c1sc(NC(=S)NC(=O)c2ccccc2)c(C(=O)OCC)c1C | 3.5% (inactive)
60 | CN(c1cccc(NC(=O)CN(c2cccc(Cl)c2)S(=O)(=O)c2ccc(Cl)cc2)c1)S(C)(=O)=O | 11.8% (active)
61 | COC(=O)c1ccccc1NC(=S)N(Cc1ccc2c(c1)OCO2)Cc1cc2ccc(OC)cc2[nH]c1=O | 23.8% (active)
62 | COc1ccc2c(c1)C(=O)N1[C@H]3c4cc(OC)ccc4OC[C@@H]3[C@H](c3ccccc3)[C@]1(C)C(=O)N2 | 7.37% (inactive)
63 | CCN1C(=O)[C@@H]2[C@@H](c3ccc(-c4ccc(OC)cc4)cc3)N3CCC[C@@]3(C(=O)OC)[C@@H]2C1=O | 0.355% (inactive)
64 | Cc1ccc(NNC(=O)C(O)(c2cccc(C(F)(F)F)c2)c2cccc(C(F)(F)F)c2)cc1 | 7.56% (inactive)
65 | Cc1cccc(C)c1-n1c(C)cc(/C=N\NC(=O)CC(=O)NC2CCCCC2)c1C | 0.17% (inactive)
66 | CN(c1ccccc1)S(=O)(=O)c1cccc(NC(=O)CSc2ncc(C(F)(F)F)cc2Cl)c1 | 22.4% (active)
67 | O=C(Nc1nc(-c2cccs2)cs1)C1=COCCO1 | inactive
68 | CCOC(=O)[C@H]1[C@H]2COc3ccccc3[C@@H]2N2C(=O)c3cc(C)ccc3NC(=O)[C@@]12C | 0.17% (inactive)
69 | COC(=O)c1ccc(CSc2nnc(CS(=O)Cc3ccc(Br)cc3)n2-c2ccccc2)cc1 (stereo not drawn) | 9.53% (inactive)
70 | Cn1cc([N+](=O)[O-])c(C(=O)Nc2ccn(C34CC5CC(CC(C5)C3)C4)n2)n1 | 9.72% (active)
71 | CC/C(=N\NC(=O)C(N)=O)c1ccccc1O | inactive
72 | COc1cccc(SCc2noc(C(=O)NCCC(C)C)c2C(=O)NCCC(C)C)c1 | 23% (active)

Row | SMILES | CPE inhibition
73 | O=c1c2ccccc2sc2ccc(Cl)cc12 | 0.48% (inactive)
74 | CCCCCCNC(=O)CC(NS(=O)(=O)c1ccc(OC)cc1)C(C)C (stereo not drawn) | 0.025% (inactive)
75 | CC12CCC(C(=O)N(c3ccc(Cl)cc3)C1=O)C2(C)C (stereo not drawn) | inactive
76 | CN(CC(=O)Nc1ccc(S(=O)(=O)N2CCCC2)cc1)Cc1ccc(Cl)cc1 | 0.055% (inactive)
77 | COC(=O)N(NC(=O)C(O)(c1ccccc1)c1ccccc1)c1ccccc1 | 1.2% (inactive)
78 | O=C1CC(N(Cc2cccs2)C(=O)Nc2ccccc2)C(=O)N1c1ccc(Cl)cc1 (stereo not drawn) | 0.225% (inactive)
79 | O=[n+]1cc(-c2ccccc2)n([O-])c2c1CCCCC2 | 0.81% (inactive)
80 | CCOc1cccc(C2NC(=S)NC(C)=C2C(=O)Nc2ccccc2)c1 (stereo not drawn) | 0.13% (inactive)
81 | O=C(Nc1cc(S(=O)(=O)Nc2ccc(Cl)cc2)ccc1N1CCCCC1)c1ccc(F)cc1Cl | inactive
82 | O=C(NC(=S)N1CCN(c2ccc(F)cc2)CC1)C12CC3CC(CC(C3)C1)C2 | 0.245% (inactive)
83 | Cc1ccc(C(=O)c2ccccc2C(=O)OCC(=O)NCCc2ccccc2)cc1 | 1.41% (inactive)
84 | Cc1ccc(C)c(NC(=S)N(C)CCc2ccccn2)c1 | inactive
85 | CC(C)C[C@@H](COc1ccccc1)N1CCN(Cc2ccccc2)CCC1=O | 0.51% (inactive)
86 | Cc1ccc(-c2csc3nc(SCC(N)=O)n(Cc4ccccc4)c(=O)c23)cc1 | 12% (active)
87 | O=C(Nc1nnc(C2CC2)s1)c1cc([N+](=O)[O-])ccc1N1CCCCC1 | inactive
88 | CCN1CCN(C(=S)NC(C)c2ccccc2)CC1 (stereo not drawn) | inactive
89 | Cc1nn(-c2ccccc2)c(N2CCCC2)c1/C=N/NC(=O)c1cc(-c2ccccc2)nc2ccccc12 | 2.99% (inactive)
90 | CC(=O)O[C@H]1CC[C@@]2(C)[C@@H](CC[C@H]3[C@@H]4CC[C@H](C(C)O)[C@@]4(C)CC(=O)[C@@H]32)C1 (stereo partly drawn) | inactive
91 | CC(C)=NOC(=O)c1ccc(-c2ccccc2)cc1 | 0.26% (inactive)
92 | CCOC(=O)[C@H]1[C@H]2COc3ccc(OC)cc3[C@@H]2N2C(=O)c3ccc(F)cc3NC(=O)[C@@]12C | inactive
93 | CCCCCCCNC(=O)C1(CC2CC(c3cccc(Br)c3)=NO2)CCNCC1 (stereo not drawn) | inactive
